# Hits are enriched below; roughly 6.3% of the tested compounds scored in any of these assays.
# DPM-DC inhibit: S. pneumoniae DPM-DC inhibitors, primary screen, biochemical, PK/LDH-coupled NADH fluorescence. purified DPM-DC. 0.49% of 65,000 active. calls only at 10 µM;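 active = the 320 compounds with the highest percent inhibition in the single-dose primary screen, excluding strongly autofluorescent ones, cut at about 32% in these data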;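 also: kinetic rate of NADH fluorescence loss reporting ADP formed by the decarboxylase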
# Autofluor 339: intrinsic fluorescence of library compounds, ex339/em460 – biochemical, MLSMR library, data from DPM-DC assay, artefact control, profiling panel; compound autofluorescence, ex339/em460 nm, NADH buffer; stronger effect = higher value; 1 = no-compound wells, NADH background; fluorescence fold increase at 10 µM; 5.5% of 65,000 active; AID 709, 2007;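 active = at 10 µM, mean starting fluorescence two-fold or more over control wells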;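 also: signal is the first read of a kinetic run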
# NADH enzymes: inhibitors of PK/LDH coupling enzymes, profiling panel, artefact control, biochemical, MLSMR library; coupled PK/LDH NADH assays, four targets; IC50, µM (series often up to 10 µM), without a hit: at the highest dose inhibition; 0.02% of 65,000 active; AID 774, 2007;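 active = single-dose screening hits from any of four coupled enzyme assays that gave an IC50 when retested across doses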;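 also: the DPM-DC format reads NADH fluorescence rather than 340 nm absorbance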
# Spn MK inh: S. pneumoniae MK inhibitors, primary screen, biochemical, PK/LDH-coupled NADH absorbance. 0.48% of 65,000 active. inhibition, % at 10 µM. mevalonate kinase [Streptococcus pneumoniae D39]. AID 555, 2006. purified MK, PK/LDH-coupled NADH absorbance 340 nm;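 active = ranked among the strongest by inhibition in the single 10 µM screen, a fixed top-ranked set picked for dose follow-up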
# A340 absorber: compound light absorbance at 340 nm, profiling panel, artefact control, biochemical, MLSMR library, data from PS, PMK, MK assays; fold change at 10 µM; 65,000 tested, under 10 active; AID 708, 2007; compound absorbance at 340 nm, fold over control;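 active = at 10 µM dose, initial 340 nm absorbance at least 2 fold that of control wells; inactive = change under 2 fold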;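 also: initial absorbance extrapolated from kinetic A340 decline of NADH oxidation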
# Spn PMK inh: S. pneumoniae PMK inhibitors, primary screen, biochemical, mevalonate pathway, pilot trial included. inhibition, % at 10 µM. 0.49% of 65,000 active. purified PMK, PK/LDH-coupled NADH absorbance 340 nm. phosphomevalonate kinase (Streptococcus pneumoniae D39);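 active = top-ranked compounds by inhibition in the single 10 µM screen, taking a fixed number of the strongest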;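 also: 0% = full reaction with DMSO carrier and 100% = background rate without enzyme reaction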
# Active calls of the source: *; i = inactive; nt = no result shown; + = active, no number; ! = not confirmed by another sample.
SMILES,DPM-DC inhibit,Autofluor 339,NADH enzymes,Spn MK inh,A340 absorber,Spn PMK inh
COc1ccc2cc3cc(C(=O)NCCCN4CCOCC4)oc3nc2c1,nt,5.1*,2%,0,1.1,4
COc1ccc2oc(=O)c(NC(=O)C3CCCCC3)cc2c1,nt,4.2*,8%,1,1.1,14
COc1ccc(-c2ccc(-c3noc(-c4ccco4)n3)c(OC)n2)cc1,nt,3.7*,6%,10,1.2,1
COc1cc2c(N3CCOCC3)cc(O)c(CC(=O)Nc3ccccc3)c2cc1OC,nt,3.1*,4%,5,1,10
COc1cc2nc(N3CCN(C(=O)C4COc5ccccc5O4)CC3)nc(N)c2cc1OC (configuration not stated),nt,2.5*,2%,6,1,4
Cc1ccc(NCc2nnc(SCC(=O)c3ccccc3)n2Cc2ccco2)c(C)c1,i,1,2%,5,1,0
Nc1nnc(CC(=O)NCc2ccccc2)s1,i,1.2,3%,5,0.99,4
O=C(CSc1nnc(-c2ccccc2)o1)N1CCN(c2ccccc2)CC1,i,1,3%,15,0.98,1
CC1=C(C#N)C(c2cccnc2)C2=C(CC(C)(C)CC2=O)N1 (configuration not stated),nt,2.1*,11%,7,1.1,14
CCn1c(SCC(=O)N2CCC(C(N)=O)(N3CCCCC3)CC2)nnc1-c1ccccc1,i,1.1,6%,9,1,7
COCCCn1c(=N)c(C(N)=S)cc2c(=O)n3cccc(C)c3nc21,i,1.9,9%,2,0.99,19
COC(=O)c1c(NC(=O)c2c(C)noc2C)sc2c1CCCCCC2,nt,3.4*,4%,4,1.1,4
CCOC(=O)c1[nH]c2ccc(OCC)cc2c1NC(=O)CN1CCCC(C)C1 (configuration not stated),nt,3.9*,5%,3,1.1,6
CC(C)c1ccc2oc(-c3cc(N)ccc3O)nc2c1,i,1.2,0%,0,1.1,0
COc1cc(/C=N/n2nnnc2N)ccc1O,i,1.3,9%,1,1.1,9
O=C1N(CC(=O)N2CCc3ccccc32)CCN1Cc1ccccc1Cl,i,1.1,3%,4,1.1,6
CCn1nc(NC(=O)c2cccnc2)c2cc3ccccc3nc21,i,1.2,3%,0,0.99,0
Cc1ccc(OC(=O)c2cccc(C(=O)Oc3ccc(C)cn3)n2)nc1,i,1.3,0%,0,1.1,0
CSc1ccc(S(=O)(=O)Nc2ccc3c(c2)OCCO3)cc1,i,1.1,2%,3,1,4
O=c1oc2ccc(Br)cc2cc1-c1nc2ccccc2o1,i,2.3*,10%,9,1,6
COC(=O)C1=C(C)NC2=C(C(=O)CCC2)C1c1cccc(C)n1 (configuration not stated),nt,4*,9%,11,1,7
COC(=O)C1=CN(C(C)C)C=C(C(=O)OC)C1c1cccc(OC)c1,nt,2.2*,4%,4,1.1,4
Cc1ccc(-c2nnc(-c3ccc(Br)cc3)o2)o1,nt,3.4*,2%,6,1,6
Cc1ccc(N(CC(=O)N2CC(=O)Nc3ccccc32)S(=O)(=O)c2ccc3c(c2)OCCO3)cc1,i,1.1,3%,10,1.1,0
N#Cc1nc(-c2cccs2)oc1NCCc1ccccc1,nt,2.5*,3%,0,0.99,10
SMILES,DPM-DC inhibit,Autofluor 339,NADH enzymes,Spn MK inh,A340 absorber,Spn PMK inh
N#CC1=C(N)C(C#N)(C#N)[C@H](c2ccoc2)[C@H]2CN(Cc3ccccc3)CC=C12,i,2.3*,3%,0,1.1,6
CSc1ccc(-c2c(C#N)c(N)nc3c2CCCC3)cc1,nt,3.7*,9%,7,1.1,10
Cc1ccc(-n2c(Cc3cccn3C)nnc2SCC(=O)NCc2ccco2)cc1,i,1.2,5%,7,1,7
CCN(CC)C(=O)c1cc(-c2ccccc2OC)on1,i,1.1,6%,4,0.99,13
CCOC(=O)c1[nH]c2ccc(OC)cc2c1NC(=O)OC,nt,3.6*,11%,11,1.1,10
N#Cc1c(NCCCO)nc(NCc2ccccc2)c2c1CCN(Cc1ccccc1)C2,+,2.4*,23%,13,1,17
COc1ccc(C(CC(=O)O)NC(=O)OC(C)(C)C)cc1 (configuration not stated),i,1,1%,2,1,0
COc1ccccc1/C=C/CN1CCOCC1,i,1.1,15%,44*,1,0
Nc1ccc2nn(-c3cccc4ccccc34)nc2c1,nt,2.2*,2%,2,1.1,1
CCCCOC(=O)c1cc(=O)[nH]c2ccccc12,i,2.1*!,8%,6,1.1,10
O=C1CC(c2ccccc2)C(C(=O)Nc2ccccc2F)N1 (configuration not stated),i,1.1,3%,3,1,7
Cc1c(/C(O)=C2/C(=O)C(=O)N(CCCN3CCOCC3)C2c2ccncc2)cnn1-c1ccccc1 (configuration not stated),i,1.1,4%,5,1,8
Cc1cc(C)n2nc(NCc3ccccc3)nc2n1,nt,3.6*,6%,4,1.1,7
Cn1c(=O)n(C)c2cc(NC(=O)c3cc4ccccc4o3)ccc21,i,1.1,8%,8,1.1,5
CCn1cc(C(=O)NCc2ccc3c(c2)OCO3)c(=O)c2cc(F)c(N3CCN(C)CC3)cc21,i,2.2*,11%,7,1.1,2
N#Cc1nc(-c2ccco2)oc1NCCc1ccccc1,i,2.1*,9%,16,1,15
O=C(c1cccn2c(=O)c3ccccc3nc12)N1CCN(Cc2ccc3c(c2)OCO3)CC1,nt,5*,2%,1,1.1,3
